Holding throughout (settings): concentration: 1 μM, replicates: in singlicate; n = 1
For test [1], the system named is ACVR1B.
Test [2] deals with ACVR1.
The test system of test [3] is ACVR2A.
Test [4] relates to ACVR2B.
Test [5] deals with ACVRL1.
Test [6] concerns T1, ADCK3.
T1 construct: gene CABC1

For test [7], the system named is ADCK4.
In test [8] the test system is AKT1.
For test [9], the system named is AKT2.
Test [10] concerns AKT3.
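Note: KINOMEscan kinase panel screen.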

In the case of `CCc1nc(-c2cccc(C)c2)c(-c2ccncc2)s1`, the “%Inh” value in test [1] was determined as 20%; in test [2], 3%; in test [3], 5%; in test [4], 0%; in [5], 5%; in test [6], 55%. The “%Inh” value in test [7], in test [8], in test [9] and in test [10] was 0% each time.

For `COc1cc2ncn(-c3cc(OCCCc4ccccc4)c(C(N)=O)s3)c2cc1OC` [GSK205189], the “%Inh” value in test [1] was 0%; in test [2] it was 0%; in [3] it was 0%; in [4], 0%; in test [5], 0%; in test [6] it was 24%. Further, the “%Inh” value in [7] is given as 3%; in [8], 0%; in test [9] it was 2%; in test [10] it was 0%.

On to `O=C(Nc1ccc2c(c1)OCO2)NC1CCN(c2ccnc(NCc3ccc(F)cc3)n2)CC1` [GSK1379859], for which the “%Inh” value in test [1], in test [2], in [3], in [4], in test [5] and in test [6] was 0% throughout. The “%Inh” value was found to be 30% in test [7], 0% in test [8], 5% in test [9] and 0% in test [10].

For the origin of these results see paper PMC5540273 (PLoS ONE, 2017).
